Common to all, as to assay: NCI-60 one-dose screen, 48 h (100 = growth as untreated, 0 = no growth, -100 = all killed)
Common to all, as to conditions: 10 µM unless noted

Test [1] relates to SK-MEL-2 melanoma.
The subject of test [2] is EKVX NSCLC.
The subject of test [3] is SN12C renal.
In test [4] the test system is UO-31 renal.
Test [5] deals with TK-10 renal.
For test [6], the system named is ACHN renal.
In test [7] the test system is CAKI-1 renal.
The test system of test [8] is A498 renal.
Test [9] concerns CCRF-CEM leukemia.
Test [10] deals with MOLT-4 leukemia.

Each structure is given as a SMILES string. Compounds without any hit were thinned out: in the full panel of roughly 83,000, 20% have a hit.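 In brief: 96-well plates, 48 h treatment, single concentration, percent growth endpoint.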 Values without a mark were called inactive. Calls of active or inactive are those of the source. The calls were made as follows: active = growth percent below 10; inactive = the rest.

In the case of `CCOc1ccccc1[C@H]1C(C(=O)c2ccc(Cl)cc2)C2(N[C@@H]1c1ccccc1)C(=O)Nc1ccc(Br)cc12` (stereo not given in full), the growth in [1] was -66.8% (active); in test [2], 3.88% (active); in test [3] it was -86.6% (active); in test [4] it was 5.4% (active); in [5] it was 27%; in [6], 1.27% (active). Besides, the growth in [7] is 7.21% (active); in test [8], -22.5% (active); in test [9] it was 4.88% (active); in [10], -23.2% (active).
On to `Cc1cccc(NCC(=O)N2CCN(c3ncnc4c3cnn4-c3ccccc3)CC2)c1`, for which the growth in test [1] is 46.7%; in test [2] it was 53.7%; in test [3], 76.9%; in [4], 34.3%; in test [5], 93.8%; in test [6], 45.4%. For the same compound, the growth was 47.8% in test [7], 108% in test [8], 62.7% in test [9] and 58.2% in test [10].
As for `Cc1ccc(C(C(=O)NC2CCCCC2)N(Cc2ccccc2Cl)C(=O)c2ccc(CN3CCOCC3)o2)o1` (stereo not given), the growth is 92.8% in test [1]; 89% in test [2]; 95% in [3]; 71.1% in test [4]; 101% in test [5]; 104% in test [6]. Also, the growth is 72.4% in test [7], 119% in test [8], 86.8% in test [9] and 70.3% in [10].
`CC(C)C[C@H](NC(=O)[C@@H]1CCCCCCCCCCC(=O)N[C@@H](CC(=O)N2CCC[C@@H]2C2CCCC2)C(=O)N1)B(O)O`: the growth in test [1] is -70.6% (active); in test [2] it was -39.2% (active); in test [3], -88.9% (active); in test [4], -66.8% (active); in [5], 0.691% (active); in [6], 3.27% (active). The growth in [7] is 7.24% (active); in [8] it was -87.2% (active); in test [9] it was 44%; in test [10] it was -19.9% (active).
Regarding `Clc1ccc(-c2nc3c4c(-c5ccccc5)c(-c5ccccc5)n(Cc5ccccc5)c4ncn3n2)cc1`, the growth in [1] was -10.4% (active); in [2], 2.2% (active); in test [3] it was 0.356% (active); in test [4] it was 1.71% (active); in [5] it was 24.1%; in test [6], -4.9% (active). In addition, the growth is -20.1% (active) in test [7], -17.4% (active) in [8], -2.09% (active) in test [9] and -5.99% (active) in test [10].
For the compound `C=CC(=O)Nc1ccc(C(=O)/C=C/c2ccc(N(C)C)cc2)c(O)c1`, the growth in test [1] is 3.4% (active); in test [2] it was 17.3%; in [3], 5.34% (active); in test [4] it was 1.04% (active); in test [5], 23.9%; in test [6] it was -47.5% (active). In addition, the growth in test [7] was -18.1% (active); in [8], 42.8%; in test [9] it was 11.2%; in test [10], 7.05% (active).
Turning to `CCN1CCN(Cc2ccc(C(=O)Nc3cccc(Nc4ccc5c(OC)cccc5n4)c3)cc2C(F)(F)F)CC1`, the growth in [1] is -76% (active); in test [2], -95.7% (active); in test [3], -90.5% (active); in [4] it was -85.8% (active); in [5], -86.2% (active); in [6], -100% (active). Further, the growth is -98.3% (active) in test [7], -88.8% (active) in test [8], -30.5% (active) in test [9] and -45.4% (active) in test [10].
Turning to `CC(C)(C)c1cc(-c2cc(-c3ccccc3)[nH]c(=O)c2C#N)cc(C(C)(C)C)c1`, the growth in test [1] was 94.4%; in [2] it was 34.2%; in [3] it was 30.7%; in [4] it was 24.2%; in test [5], 27.6%; in test [6], 23.3%. Further, the growth in [7] was -11.5% (active); in test [8] it was 21.5%; in test [9], 68.9%; in test [10], 70.9%.
With `O=C1CC(c2ccc(I)cc2)OC2C=Cc3ccccc3C12` (stereo not given), the growth is 98.8% in test [1]; 82.9% in [2]; 99% in [3]; 85.8% in [4]; 139% in [5]; 109% in test [6]. The growth in [7] is 91.7%; in test [8], 119%; in [9] it was 94.4%; in test [10], 96%.
Regarding `CS(=O)(=O)Nc1cccc(-n2cnc3cc(-c4ccc(O)cc4)ccc32)c1`, the growth in [1] is 27.2%; in test [2], 51.6%; in test [3], 41.1%; in test [4], 44.3%; in test [5], 93%; in test [6], 49.7%. Moreover, the growth in test [7] was 30.6%; in [8] it was 149%; in test [9] it was 22.2%; in test [10], 24.4%.
Regarding `COc1ccccc1NC(=O)N/N=C/c1c[nH]c2ccccc12`, the growth in [1] is -24.9% (active); in [2], 12.3%; in [3], 23.2%; in test [4] it was 39.1%; in test [5], 33.2%; in test [6], 25.8%. The growth in test [7] is 42%; in test [8] it was 60.6%; in test [9], 17.4%; in test [10], 7.13% (active).
Turning to `NS(=O)(=O)c1cccc(Nc2nc(SCC(=O)c3ccc(F)cc3)nc3ccccc23)c1`, the growth in test [1] was -47% (active); in test [2] it was 28%; in test [3], 15.8%; in test [4], 17.9%; in [5], 44.6%; in [6] it was 25.9%. Further, the growth in [7] is 21.9%; in [8] it was 71.1%; in [9] it was 1.38% (active); in test [10], 2.93% (active).
As for `CN(C)c1ccc(/C=C/c2n(Cc3ccc4ccccc4c3)c3ccccc3[n+]2Cc2ccc3ccccc3c2)cc1`, the growth is -70.8% (active) in [1]; -95.8% (active) in test [2]; -80.5% (active) in [3]; -91.9% (active) in test [4]; -81.1% (active) in test [5]; -97.6% (active) in test [6]. For the same compound, the growth in test [7] is -95.9% (active); in test [8], -82.1% (active); in test [9] it was -48.5% (active); in test [10], -38.1% (active).

(Values after PubChem BioAssay (NCI).)
